This is a sample that favours compounds with a hit; in the whole collection about 3.2% have one here.
Mtb betalactam: beta-lactam sensitization of Mtb H37Rv; M. tuberculosis H37Rv growth with meropenem, percent inhibition; AID 434955; 0.27% of 330,000 active; inhibition, % at 25 µM; call rule not given here;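 also: growth measured after seven days incubation then overnight dye step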
Mtb FBA inh: inhibits M. tuberculosis FBA enzyme; inhibition, % at 1 µM; 2.3% of 360,000 active; purified M. tuberculosis FBA, fluorescence read-out; in the data active = inhibition above about 27%
UGM FP inh: inhibitors of M. tuberculosis UDP-galactopyranose mutase; inhibition, % at 10 µM; P9WIQ1; purified UGM, fluorescence polarization probe displacement; AID 504406; 0.06% of 320,000 active; in the data active = inhibition above about 10%, passing the limit was not always enough
Target sequence (P9WIQ1 whole entry, looked up): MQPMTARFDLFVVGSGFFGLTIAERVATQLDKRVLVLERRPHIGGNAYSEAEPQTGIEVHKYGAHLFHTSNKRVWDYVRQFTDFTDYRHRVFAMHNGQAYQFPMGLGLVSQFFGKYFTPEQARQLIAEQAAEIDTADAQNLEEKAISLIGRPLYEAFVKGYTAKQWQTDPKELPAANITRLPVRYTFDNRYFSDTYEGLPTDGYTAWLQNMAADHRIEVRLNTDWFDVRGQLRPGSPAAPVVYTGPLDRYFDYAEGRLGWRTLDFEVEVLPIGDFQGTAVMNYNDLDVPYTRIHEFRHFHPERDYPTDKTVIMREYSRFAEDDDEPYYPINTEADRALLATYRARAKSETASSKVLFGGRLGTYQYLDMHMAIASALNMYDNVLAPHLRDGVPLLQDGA
SSB-PriA inh: inhibitors of Klebsiella pneumoniae PriA binding to SSB C-terminal tail; AlphaScreen SSBct-PriA binding, biotinylated peptide; 0.6% of 430,000 active; inhibition, % at 33 µM; in the data active = inhibition mostly above about 37%, no sharp cut-off; inactive = mostly below about 20%
GDH-TPI inh: GDH-TPI coupled enzyme inhibition counter-screen | GDH-TPI coupled enzyme counterscreen, NADH absorbance | inhibition, % at 4.8 µM | 1.2% of 360,000 active; in the data active = inhibition above about 30%
Rv3671c protease: Rv3671c (M. tuberculosis) protease inhibition | inhibition, % at 5.96 µM | 0.048% of 320,000 active | P9WHR9; in the data active = inhibition above about 38%;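 also: extracellular domain of Rv3671c used as enzyme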
Each line names hits and unclear results; the compound was inactive in the other large screens; ! = not confirmed by another sample.

CC(C)(C)C(=O)N1N=C(c2ccc(NS(C)(=O)=O)cc2)CC1c1cccs1 (centres undefined)	Mtb FBA inh 112
NS(=O)(=O)c1ccc(N2N=C(c3ccccc3)CC2c2cccc(Cl)c2)cc1 (centres undefined)	Mtb FBA inh 178.0 (no result: Mtb betalactam, UGM FP inh, Rv3671c protease)
COc1ccc(/C=C(\NC(=O)c2cccs2)C(=O)Nc2ccc(C)cc2)cc1OC	GDH-TPI inh 52
Cc1cccc(C2CC(c3ccccc3)=NN2c2ccc(S(N)(=O)=O)cc2)c1 (centres undefined)	Mtb FBA inh active (no result: Mtb betalactam, UGM FP inh, SSB-PriA inh, Rv3671c protease)
Cc1cc(=O)oc2c3c(cc(OCC(=O)NCc4ccncc4)c12)OC(C)(C)CC3	Mtb FBA inh active
COc1cccc(/C=C/C(=O)NCc2ccc(S(N)(=O)=O)cc2)c1	Mtb FBA inh 28
O=C(c1nc2nc(-c3cccs3)cc(C(F)(F)F)n2n1)N1CCN(Cc2ccccc2)CC1	Mtb FBA inh 145
CC(C)CC(=O)Nc1nc(-c2ccc(S(=O)(=O)N3CCOCC3)cc2)cs1	Mtb FBA inh 31.4 (no result: Mtb betalactam, UGM FP inh, Rv3671c protease)
COc1ccc(-c2cn3nc(C)c(C)nc3n2)cc1OC	none
CC(=NNC(=O)c1cccc2ccccc12)c1cccnc1	none (no result: Mtb betalactam, Mtb FBA inh, UGM FP inh, GDH-TPI inh, Rv3671c protease)
O=C1Sc2ccc(Br)c3cccc1c23	none (no result: Mtb betalactam, Mtb FBA inh, UGM FP inh, GDH-TPI inh, Rv3671c protease)
COc1nccnc1OC1CCN(C(=O)Cc2ccc(F)cc2F)C1 (centres undefined)	none (no result: Mtb betalactam, Mtb FBA inh, UGM FP inh, GDH-TPI inh, Rv3671c protease)
CN(O)C=c1ccc2c(n1)C(=O)C=CC=2	SSB-PriA inh 95.5 (no result: Mtb betalactam, Mtb FBA inh, UGM FP inh, GDH-TPI inh, Rv3671c protease)
CCOc1ccc(/C=C2\N=C(c3cccs3)OC2=O)cc1OC	UGM FP inh 38.1 (no result: Mtb FBA inh, SSB-PriA inh, GDH-TPI inh)
C/C(=N\NC(=S)NCc1ccccc1)c1ccco1	none (no result: SSB-PriA inh)
O=C1CCc2cc(S(=O)(=O)NCC(c3ccsc3)N3CCOCC3)cc3c2N1CC3 (centres undefined)	none (no result: Mtb betalactam, Mtb FBA inh, UGM FP inh, GDH-TPI inh, Rv3671c protease)
C=CCNC(=O)c1c(N)n(Cc2ccco2)c2nc3ccccc3nc12	Mtb FBA inh 113
O=C(NC(=S)NC1CCN(Cc2ccccc2)CC1)c1ccc(F)cc1	Mtb FBA inh active
C=CCN(CC=C)C(=S)NC(=O)/C=C/c1ccccc1	none
O=C(O)CCSc1ncnc2scc(-c3ccc(Cl)cc3)c12	none (no result: Mtb betalactam, Mtb FBA inh, UGM FP inh, GDH-TPI inh, Rv3671c protease)
Cc1ccc(OCc2ccc(-c3nc(C#N)c(N4CCCCC4)o3)o2)cc1	SSB-PriA inh 81.8 (no result: Mtb betalactam, Mtb FBA inh, UGM FP inh, GDH-TPI inh, Rv3671c protease)
CN(C)CCN(C(=O)c1ccc2c(c1)CCCC2)c1nc2cc3c(cc2s1)OCCO3	SSB-PriA inh 50.9
COCCNc1oc(-c2ccc(C)cc2)nc1C#N	Mtb FBA inh 200
COc1cc(C2Nc3ccccc3NC3=C2C(=O)CC(c2ccc(OC)c(OC)c2)C3)ccc1O (centres undefined)	GDH-TPI inh 43.8
CCc1nn(CC(=O)NCCN2CCN(C)CC2)c(=O)c2cc3c(OC)cccc3n12	Mtb FBA inh active
COc1cc(=O)n(-c2ccc(C)cc2)nc1C(=O)NCC(C)C	none (no result: Mtb betalactam, Mtb FBA inh, UGM FP inh, GDH-TPI inh, Rv3671c protease)
Cc1ccc(OCc2ccc(-c3nc(C#N)c(NCCCn4ccnc4)o3)o2)cc1	SSB-PriA inh 60.0! (no result: Mtb betalactam, Mtb FBA inh, UGM FP inh, GDH-TPI inh, Rv3671c protease)
COc1cc(OC)c2c(C)cc(=O)oc2c1C(CCN1CCOCC1)c1ccc(N(C)C)cc1 (centres undefined)	SSB-PriA inh 45
COc1ccc(-c2csc(NC(=O)c3cc(C)on3)n2)cc1OC	none (no result: Mtb betalactam, Mtb FBA inh, UGM FP inh, GDH-TPI inh, Rv3671c protease)
CO/N=C/C=C1/N(C)c2ccccc2C1(C)C	GDH-TPI inh 60.5 (no result: SSB-PriA inh)
CCOc1ccc(C=NNc2nc(C)cs2)c(O)c1	none (no result: Mtb betalactam, Mtb FBA inh, UGM FP inh, GDH-TPI inh, Rv3671c protease)
CCCN(CCC)C(=O)c1cc2c(=O)[nH]c3ccc(C)cc3c2s1	none
COc1ccc(/C=C2\SC(N3CCc4ccccc4C3)=NC2=O)cc1	GDH-TPI inh 41
CCOc1ccc(-c2nc(C#N)c(N3CCCCC3)o2)cc1	SSB-PriA inh 93.6 (no result: Mtb betalactam, Mtb FBA inh, UGM FP inh, GDH-TPI inh, Rv3671c protease)
O=C(NC[C@H](O)c1ccoc1)c1cccc(Br)c1	none (no result: Mtb betalactam, Mtb FBA inh, UGM FP inh, GDH-TPI inh, Rv3671c protease)
CCCC(=O)Nc1cccc2c1CCCC2	none
COc1cccc2cc(C(=O)NC[C@H]3CCCN3c3ccccc3)oc12	SSB-PriA inh 29 (no result: Mtb betalactam, Mtb FBA inh, UGM FP inh, GDH-TPI inh, Rv3671c protease)
CCCOc1ccc(-c2nc(C#N)c(N3CCCC3)o2)cc1	none (no result: Mtb betalactam, Mtb FBA inh, UGM FP inh, GDH-TPI inh, Rv3671c protease)
N#Cc1nc(-c2ccc(OCc3ccccc3)cc2)oc1N1CCC(C(N)=O)CC1	none
O=c1c2ccccc2nc(N/N=C/c2c(O)ccc3ccccc23)n1O	none (no result: SSB-PriA inh)
COCCN1C(=O)C(=O)C(=C(O)c2cccc(OC)c2)C1c1ccncc1 (centres undefined)	none (no result: Mtb betalactam, Mtb FBA inh, UGM FP inh, GDH-TPI inh, Rv3671c protease)
Cc1c(CCC(=O)O)c(=O)oc2cc(OCc3ccccc3F)ccc12	Mtb FBA inh 121
Cn1nc(CNC(=O)Nc2ccc3c(c2)OCO3)cc1C1CC1	none (no result: Mtb betalactam, Mtb FBA inh, UGM FP inh, GDH-TPI inh, Rv3671c protease)
Cc1ccccc1N1CCN(S(=O)(=O)c2nnc(NC(=O)c3ccco3)s2)CC1	GDH-TPI inh 34.7
CCc1cc2c(CN3CCN(CC)CC3)cc(=O)oc2cc1O	Mtb FBA inh active
Cc1nnc(N2C(=O)C(=O)C(=C(O)c3ccc4c(c3)OCCO4)C2c2ccc(F)cc2)s1 (centres undefined)	none (no result: Mtb betalactam, Mtb FBA inh, UGM FP inh, GDH-TPI inh, Rv3671c protease)
CN(C)S(=O)(=O)c1ccc(N)nc1	none (no result: Mtb betalactam, Mtb FBA inh, UGM FP inh, GDH-TPI inh, Rv3671c protease)
O=C1c2ccccc2C(=O)C1(O)O	none (no result: Mtb FBA inh, SSB-PriA inh, GDH-TPI inh)
O=C(CSc1n[nH]c(-c2ccccn2)n1)Nc1ccc(Cl)cc1Cl	none (no result: Mtb betalactam, Mtb FBA inh, UGM FP inh, GDH-TPI inh, Rv3671c protease)
O=C(O)c1cc2ccccc2c(Br)c1O	none (no result: Mtb betalactam, Mtb FBA inh, UGM FP inh, GDH-TPI inh, Rv3671c protease)
CC1Cc2nc(SCC(=O)NCc3ccccc3)n(Cc3ccccc3)c(=O)c2S1 (centres undefined)	GDH-TPI inh 34
CC1(S(=O)(=O)O)CC(=O)c2ccccc2C1=O (centres undefined)	SSB-PriA inh 83

High-throughput results as filed in PubChem BioAssay.
